Common to all, as to assay type: functional
Assay [1] has as its target Solute carrier family 2, facilitated glucose transporter member 1 (Homo sapiens) (UniProt P11166). The assay is described as follows: ST_JUDE_LEISH: Cytotoxicity at 2uM final concentration against transgenic Leishmania Mexicana promastigotes LmGLUT1 that are glucose transport deficient and complemented with the human glucose transporter GLUT1. Activity is measured by DNA content using SYBR green in vitro.

Assay [2] has as its target Hexose transporter 1 (Plasmodium falciparum) (UniProt O97467). Briefly: ST_JUDE_LEISH: Cytotoxicity at 2uM final concentration against transgenic Leishmania Mexicana promastigotes LmPfHT that are glucose transport deficient and complemented with the Plasmodium falciparum hexose transporter. Activity is measured by DNA content using SYBR green in vitro.
Assay [3] concerns the target Glucose transporter (Leishmania mexicana) (UniProt O61059). The assay is described as follows: ST_JUDE_LEISH: Cytotoxicity at 2uM final concentration against transgenic Leishmania Mexicana promastigotes LmGT2 that are glucose transport deficient and complemented with the L. Mexicana glucose transporter 2. Activity is measured by DNA content using SYBR green in vitro.

Chain of Solute carrier family 2, facilitated glucose transporter member 1 (Homo sapiens) (P11166 whole entry): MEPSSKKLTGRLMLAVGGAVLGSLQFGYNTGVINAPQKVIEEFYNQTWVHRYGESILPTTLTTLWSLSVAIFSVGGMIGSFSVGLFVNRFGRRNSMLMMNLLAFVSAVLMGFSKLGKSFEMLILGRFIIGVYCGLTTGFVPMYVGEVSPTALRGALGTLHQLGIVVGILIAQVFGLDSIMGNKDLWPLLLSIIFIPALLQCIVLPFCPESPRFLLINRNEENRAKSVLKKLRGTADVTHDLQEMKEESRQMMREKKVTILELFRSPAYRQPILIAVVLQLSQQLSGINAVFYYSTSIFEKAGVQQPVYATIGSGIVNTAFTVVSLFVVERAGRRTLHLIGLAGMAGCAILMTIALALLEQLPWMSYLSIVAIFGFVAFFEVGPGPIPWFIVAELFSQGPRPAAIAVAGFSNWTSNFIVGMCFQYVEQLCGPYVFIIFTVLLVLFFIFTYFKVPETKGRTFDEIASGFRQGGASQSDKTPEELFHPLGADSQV

For `COc1cc(-c2nc(-c3ccccc3)c(-c3ccccc3)[nH]2)cc(OC)c1O`, the values for the inhibition in assay [1], in assay [2] and in assay [3] were -0.19%, -0.87% and -1.53%, respectively.

Turning to `O=C(NCCCCN1CCN(CC=Cc2ccccc2)CC1)c1ccc(NC(=O)c2cc(Cl)cc(Cl)c2)cc1`, the inhibition (commonly the change of the read-out against control, counted positive when it falls) in assay [1] was -0.99%; in assay [2], -0.05%; in assay [3], -0.79%.

For `COc1ccc(Nc2nccc(-c3ccc4c(-c5ccsc5)cnc(N)c4c3)n2)cc1`, the inhibition came to 1.99% in assay [1], 7.26% in assay [2] and 6.65% in assay [3].

On to `O=C(/C=C/c1ccc(Cl)c(Cl)c1)NCCCCCN1CCC(c2cn[nH]c2-c2ccccc2)CC1`, for which the inhibition in assay [1] was found to be 4.33%; in assay [2], 3.45%; in assay [3] it was 1.87%.

On to `CC1(C)N=C(N)N=C(N)N1c1ccc(Br)cc1`, for which the inhibition in assay [1] is 0.61%; in assay [2], 1.29%; in assay [3], 3.63%.

Turning to `Fc1ccc(-c2csc3ncnc(Cl)c23)cc1`, the inhibition in assay [1] is -0.36%; in assay [2] it was -0.72%; in assay [3], -2.14%.

Regarding `CCN(CC)CCOc1ccc(C(O)(C#CC(O)(c2ccccc2)c2ccc(OCCN(CC)CC)cc2)c2ccccc2)cc1` (centres undefined), the inhibition in assay [1] is -1.1%; in assay [2], -2.58%; in assay [3] it was 1.94%.

For the compound `O=C(/C=C/c1ccc(Cl)c(Cl)c1)NCCCCCN1CCCN(C(=O)Nc2ccc(C(F)(F)F)cc2)CC1`, the figures for the inhibition in assay [1], in assay [2] and in assay [3] were 2.96%, 2.53% and 5.5%, respectively.

In the case of `CC(C)n1ncc2c(C(=O)N3CCCC4CCCCC43)cc(C3CC3)nc21` (centres undefined), the figures for the inhibition in assay [1], in assay [2] and in assay [3] were 5.54%, 6.45% and 5.73%, respectively.

As for `COc1ccc(Br)cc1C1C2C(=O)N(c3ccc(Br)cc3)C(=O)C2C2(C(=O)O)CC(OCc3ccccc3)CN12` (centres undefined), the inhibition in assay [1] was 12.4%; in assay [2], 12%; in assay [3], 10.2%.

In the case of `COc1ccc2nccc([C@@H](O)CN3CCC(NCc4cnc5snnc5c4)C(F)C3)c2c1` (some centres undefined), the results for the inhibition in assay [1], in assay [2] and in assay [3] were 0.43%, 1.51% and 2.93%, respectively.

For `CN1CCN(C(C(=O)NCc2cc(Cl)cc(Cl)c2)c2ccc(NC(=O)Nc3ccccc3)cc2)CC1` (centres undefined), the inhibition was 2.24% in assay [1], 1.94% in assay [2] and 1.21% in assay [3].

`Cc1cc(F)ccc1Oc1nc(Nc2ccc(N3CCOCC3)c(F)c2)nc2c1S(=O)(=O)CCC2`: the inhibition worked out at 6.48% in assay [1], 7.33% in assay [2] and 2.35% in assay [3].

`ON=C1CCc2cc(-c3cc(-c4ccc(OC5CCNCC5)cc4)oc3-c3ccncc3)ccc21`: the inhibition in assay [1] was 1.43%; in assay [2] it was 3.53%; in assay [3] it was -0.04%.

Turning to `COc1ccc(C=NNc2nc(O)cc(-c3ccccc3)n2)cc1OC`, the inhibition in assay [1] was 1.33%; in assay [2], -1.28%; in assay [3], -1.28%.

For `O=C(NC1CC1)c1ccc(N2CCC(Oc3ccc(F)cc3)CC2)nc1`, the figures for the inhibition in assay [1], in assay [2] and in assay [3] were 2.46%, 1.1% and 1.42%, respectively.

With `CC(C)c1cc(Oc2c(I)cc(CCNC(=N)N)cc2I)ccc1O`, the inhibition in assay [1] is -0.6%; in assay [2], -0.01%; in assay [3] it was -2.44%.

`COc1cccc(C2CCN(CCN3CCC(CNC(=O)c4ccc(-c5ccc(C(F)(F)F)cc5)cc4)CC3)CC2)c1`: the results for the inhibition in assay [1], in assay [2] and in assay [3] were -0.53%, 1.07% and 1.17%, respectively.

Take `Cc1ccc2ccncc2c1N`: the inhibition is 7.9% in assay [1], 3.24% in assay [2] and 6.36% in assay [3].

As for `O=C(NCc1cccc(F)c1)Nc1cccc(-c2cccc(-c3nc4ccccc4[nH]3)c2)c1`, the inhibition in assay [1] turned out to be 7.33%; in assay [2] it was 5.52%; in assay [3] it was 7.79%.

On to `COc1cc(CCNC(=O)Cc2ccc3ccccc3c2)ccc1OCc1ccccc1`, for which the inhibition worked out at 1.9% in assay [1], 1.88% in assay [2] and 0.92% in assay [3].

As for `COc1ccc(Nc2nccc(-c3cccc(NC(=O)c4cc5cc(F)ccc5[nH]4)c3)n2)cc1`, the inhibition in assay [1] was 3.61%; in assay [2], 0.11%; in assay [3] it was -1.2%.

As for `O=C(N[C@@H](Cc1ccccc1)[C@H](O)CNC1CCCCC1)c1cc(C2CCCC2)cc(N2CCCC2=O)c1`, the inhibition in assay [1] is -1.39%; in assay [2] it was -1.21%; in assay [3] it was -3.12%.

As to `O=C(Nc1ccc([N+](=O)[O-])cc1O)Nc1ccccc1Oc1ccccc1`, the inhibition was -1.52% in assay [1], -0.84% in assay [2] and -0.04% in assay [3].

Consider `CC1(C)C(=O)Nc2ccccc2N1C(=O)CN1CCN(c2ccccc2O)CC1`, for which the results for the inhibition in assay [1], in assay [2] and in assay [3] were 0.51%, -0.55% and -3.82%, respectively.

On to `O=[N+]([O-])c1cccc(CNC2CCN(Cc3ccc(-c4ccccc4)cc3)CC2)c1`, for which the inhibition in assay [1] was found to be 1.94%; in assay [2] it was 8.06%; in assay [3] it was 2.9%.

Take `COc1cccc(-c2ccc(C(=O)NCC3CCCN(Cc4cccc(C(F)(F)F)c4)C3)s2)c1` (centres undefined): the inhibition in assay [1] is 2.94%; in assay [2] it was -4.36%; in assay [3] it was 5.79%.

As for `O=S(=O)(Nc1cccc(CCN2CCC(N3CCCCC3)CC2)c1)c1cccc2cccnc12`, the inhibition in assay [1] is 0.25%; in assay [2], 0.35%; in assay [3], -2.07%.

On to `COc1ccc2nc(Nc3nc4cnccc4[nH]3)sc2c1`, for which the inhibition in assay [1] came out at 4.17%; in assay [2], 4.93%; in assay [3], 5.34%.

Take `Cc1noc(-c2ccccc2)c1CN1CCCC2(CC(C(=O)NCc3cccc(F)c3F)=NO2)C1` (centres undefined): the figures for the inhibition in assay [1], in assay [2] and in assay [3] were 0.11%, -0.09% and -0.8%, respectively.

With `Oc1ccc(CCNc2nc(NCc3ccccc3-c3cccc(Cl)c3)nc(N3CCNCC3)n2)cc1`, the inhibition in assay [1] is -2.47%; in assay [2] it was -1.9%; in assay [3] it was -2.27%.

In the case of `Cc1cc(N(C)C)nc(Nc2ccc(NC(=O)c3ccc(Br)o3)cc2)n1`, the inhibition was determined as 7.73% in assay [1], 9.85% in assay [2] and 3.96% in assay [3].

Turning to `O=C(N[C@H]1CCN(Cc2ccc(OCCCN3CCCCC3)cc2)C1)c1ccc(Cl)c(Cl)c1`, the inhibition in assay [1] was determined as 2.14%; in assay [2], 3.98%; in assay [3], 3.42%.
